Experimental data from PubChem BioAssay (Tox21).
Where “and” joins values, the source holds several entries; their conditions need not be identical. Identical values can stand only once. Records with an inconclusive call do not appear. More than one record can exist for a structure, and the calls need not agree. Calls of active or inactive are those of the source. Unless noted, calls follow the shape of the dose curve; as a rule, active = well fitted curve in the direction sought with a large enough effect in the repeat runs; inconclusive = weak or mixed curves; inactive = no such curve, though single readings can be large; an effect the other way counts as inactive or inconclusive.

Columns and labels:
[1] = molecular target: Retinoic acid receptor RXR-alpha (Homo sapiens) (UniProt P19793); assay: qHTS assay to identify small molecule agonists of the RXR signaling pathway (AID 1159527; calls by dose curve; also: nearly all actives have a fitted effect of over 35% in size)
Outline: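 qHTS of the Tox21 10K library in GeneBLAzer RXR-alpha HEK 293T cells carrying a beta-lactamase reporter […]; 16 hr treatment, 9-cis retinoic acid as agonist control, FRET read-out.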

[2] = qHTS assay to identify small molecule agonists of the RXR signaling pathway - cell viability counter screen (AID 1159529); also: series mostly up to about 77 µM; nearly all actives have a fitted effect of over 50% in size
Outline: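 Cell viability is measured by CellTiter-Glo luminescence, 30 min at room temperature, in wells already read for beta-lactamase. Engineered HEK 293T cells (RXR-alpha-UAS-bla) are dosed 16 hr at 37 C. Tetraoctyl ammonium bromide serves as positive control.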

[3] = qHTS assay to identify small molecule antagonists of the retinoid acid receptor (RAR) signaling pathway - cell viability counter screen (AID 1159551); also: nearly all actives have a fitted effect of over 35% in size
Outline: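 C3RL4 RARE-luciferase cells, 1,000/well, incubated overnight, then dosed with compound plus 1 uM retinol (final). After 6 hr at 37 C, viability read by CellTiter-Glo ATP luminescence following 30 min at room temperature.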

[4] = qHTS assay to identify small molecule antagonists of the retinoic acid receptor (RAR) signaling pathway (AID 1159552; also: nearly all actives have a fitted effect of over 50% in size)
Outline: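 Quantitative HTS in C3RL4 RARE-luciferase reporter cells. Compounds were added with 1 uM (final) retinol; luminescence was read after 6 hr.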

[5] = qHTS assay to identify small molecule agonists of the retinoic acid receptor (RAR) signaling pathway (AID 1159553); also: potency is read from the fitted curve at half-maximal effect
Outline: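 C3RL4 RARE-luciferase cells were seeded at 1,000/well and grown overnight at 37 C, then exposed to compounds for 6 hr at 37 C, 5% CO2. Luciferase reagent was added and luminescence was read after 30 min at room temperature.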

[6] = qHTS assay to identify small molecule antagonists of the estrogen related receptor (ERR) signaling pathway - cell viability counter screen (AID 1224818); also: series mostly up to about 46 µM
Outline: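 ERR cells, 2,000 per well, compound added after 6 h and incubated 17.5 h at 37 C. Viability read by CellTiter-Fluor fluorescence after a further 30 min at 37 C.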

[7] = qHTS assay to identify small molecule antagonists of the estrogen related receptor (ERR) signaling pathway (AID 1224819;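 also: luminescence from an ERR-driven luciferase reporter measured with One-Glo reagent; series mostly up to about 46 µM; nearly all actives have a fitted effect of over 50% in size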)
Outline: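 ERR reporter cell line (NTP) plated at 2,000 cells/well, settled 6 h at 37C/5% CO2, then exposed to LOPAC compounds for 18 h at 37C. One-Glo luciferase luminescence read after 30 min at room temperature.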

[8] = qHTS assay to identify small molecule agonists of the estrogen related receptor (ERR) signaling pathway (AID 1224820); also: potency is read from the fitted curve at half-maximal effect
Outline: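 ERR reporter cells (NTP line) plated 2,000/well, incubated 6 h at 37 C/5% CO2, then pinned with compounds in DMSO and held 18 h at 37 C. One-Glo added; luminescence read after 30 min at room temperature.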

[9] = system: estrogen-related receptor alpha (ERRalpha) with PGC-1alpha coactivator, human; assay: qHTS assay to identify small molecule antagonists of the estrogen related receptor signaling pathway with the pleiotropic PPARgamma coactivator (PGC) (AID 1224821; calls by dose curve;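 also: series mostly up to about 46 µM; lower luminescence signal means antagonism of PGC/ERR signalling; nearly all actives have a fitted effect of over 50% in size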)
Outline: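 Cells engineered for PGC/ERR signalling (line from NTP) were plated 6 h at 37 C/5% CO2, then exposed to DMSO-dissolved compound for 18 h at 37 C. Luciferase activity was read by One-Glo luminescence after 30 min at room temperature.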

[10] = qHTS assay to identify small molecule antagonists of the estrogen related receptor signaling pathway with the pleiotropic PPARgamma coactivator (PGC) cell viability counter screen (AID 1224822; also: series mostly up to about 46 µM)
Outline: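 PGC/ERR cells rested 6 h, then compound-treated 17.5 h at 37 C. CellTiter-Fluor added for 30 min at 37 C, viability measured by fluorescence intensity.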

Measured: Potency

Chain of Retinoic acid receptor RXR-alpha (Homo sapiens) (P19793 whole entry, looked up): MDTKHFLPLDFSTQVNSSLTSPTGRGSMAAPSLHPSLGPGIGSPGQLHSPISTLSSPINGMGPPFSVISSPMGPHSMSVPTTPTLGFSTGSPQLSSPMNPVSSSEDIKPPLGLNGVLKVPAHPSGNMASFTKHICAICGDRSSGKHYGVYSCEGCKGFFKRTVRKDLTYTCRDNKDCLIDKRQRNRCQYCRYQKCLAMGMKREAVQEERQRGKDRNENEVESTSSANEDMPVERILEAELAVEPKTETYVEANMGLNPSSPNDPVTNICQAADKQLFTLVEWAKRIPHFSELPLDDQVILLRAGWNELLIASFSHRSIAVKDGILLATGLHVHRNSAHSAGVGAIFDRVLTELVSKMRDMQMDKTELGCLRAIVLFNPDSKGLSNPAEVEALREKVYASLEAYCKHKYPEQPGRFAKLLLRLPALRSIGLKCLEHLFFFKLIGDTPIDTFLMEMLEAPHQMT

O=C1O[C@H](CO)[C@@H](O)[C@H](O)[C@H]1O
inactive: [1] | [2] | [3] | [4] | [5]

O=C(O)c1cc(-c2ccccc2)nc2ccccc12
not listed: [5]
inactive: all other assays above

CC(C)Cc1ccccc1
inactive: [1] | [2] | [3] | [4] | [5]

CC(C)(C)C(=O)C1C(=O)c2ccccc2C1=O
inactive: [1] | [2] | [3] | [5]

CN(C)c1cccc(O)c1
inactive and 34.4 µM (active): [5]
inactive: [1] | [2] | [3]

OC[C@@H](O)[C@H](O)[C@H](O)[C@@H](O)CO
inactive: [1] | [2] | [3] | [4] | [5]

CNC[C@H](O)[C@@H](O)[C@H](O)[C@H](O)CO
inactive: [1] | [2] | [3] | [5]

Cc1ccc(C)c(C)c1
inactive: [1] | [2] | [3] | [4] | [5]

CC(=O)CCc1ccccc1
inactive: [1] | [2] | [3] | [5]

CC(C)(N=C=O)c1cccc(C(C)(C)N=C=O)c1
inactive: [1] | [2] | [3] | [4] | [5]

CCCCCCCCCCCCOCC1CO1 (configuration not stated)
inactive: [1] | [2] | [3] | [4] | [5]

CCCCCCC(C)(C)S
inactive: [1] | [2] | [3] | [5]

OCC#CCO
inactive: [1] | [2] | [3] | [4] | [5]

CCCCCC/C=C/CCCCCCCC(=O)O
inactive: [1] | [2] | [3] | [5]

NCc1cccc(CN)c1
inactive: [1] | [2] | [3] | [5]

OC1CCCC1
inactive: [1] | [2] | [3] | [4] | [5]

C[C@@H](O)[C@H]1C(=O)N2C(C(=O)O)=C(S[C@@H]3CN[C@H](C(=O)N(C)C)C3)[C@H](C)[C@H]12
inactive: [1] | [2] | [3] | [4] | [5]

O=[N+]([O-])C(CO)(CO)CO
inactive: [1] | [2] | [3] | [5]

C=C(C)C(=O)OCCC[Si](OC)(OC)OC
inactive: [1] | [2] | [3] | [5]

NC(=O)/N=N/C(N)=O
inactive: [1] | [2] | [3] | [4] | [5]

Nc1nc2ncc(CNc3ccc(C(=O)N[C@@H](CCC(=O)O)C(=O)O)cc3)nc2c(=O)[nH]1
inactive: [1] | [2] | [3] | [5]

O=c1c(-c2ccc(O)cc2)coc2cc(O)ccc12
active: [5] 2.41 µM and 12.2 µM | [8] 15.5 µM
inactive: all other assays above

Clc1cc(Cl)c(Cl)cc1Cl
inactive: [1] | [2] | [3] | [5]

CCOC(=O)[C@H](CCc1ccccc1)N[C@@H](C)C(=O)N1Cc2ccccc2C[C@H]1C(=O)O
inactive: [1] | [2] | [3] | [5]

O=C(Cl)c1c(Cl)c(Cl)c(C(=O)Cl)c(Cl)c1Cl
inactive: [1] | [2] | [3] | [4] | [5]

CC1CC(OC(=O)c2ccccc2O)CC(C)(C)C1 (configuration not stated)
inactive: [1] | [2] | [3] | [5]

CCCCC(CC)COC(=O)/C=C\C(=O)OCC(CC)CCCC (configuration not stated)
inactive: [1] | [2] | [3] | [4] | [5]

C=CC(=O)OCCCCCCCC(C)C
inactive: [1] | [2] | [3] | [4] | [5]

C=C1C2CCC(C2)C1(C)C (configuration not stated)
inactive: [1] | [2] | [3] | [5]

CCC(C)C=O (configuration not stated)
inactive: [1] | [2] | [3] | [5]

CCOC(=O)C1OC1c1ccccc1 (configuration not stated)
inactive: [1] | [2] | [3] | [5]

O=C(Oc1ccccc1)c1ccc(O)cc1
inactive: [1] | [2] | [3] | [4]
active: [5] 19.4 µM and 30.6 µM

Oc1ccc(OCc2ccccc2)cc1
4.24 µM (active) and inactive: [5]
inactive: [1] | [2] | [3]
